Only some compounds are listed: those with a hit (about 2.4% of all), similar ones and a draw of the others.
PfM18AAP inh = PfM18AAP enzyme inhibition; AID 1822; recombinant PfM18AAP, H-Glu-NHMec fluorogenic cleavage; actives 1.2% (n = 290,000); inhibition, % at 7.35 µM;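 active = inhibition above the campaign mean inhibition over all tested compounds plus 3 SD, cut at about 28% in these data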
A3G deaminase = APOBEC3G (human) deaminase inhibition; Q9HC16; recombinant A3G, ssDNA deamination FAM/TAMRA fluorescence; inhibition, % at 20 µM; actives 0.28% (n = 330,000);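 active = inhibition of at least 40% at 20 µM, with no more than 30% in the related APOBEC3A deaminase screen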
A3A deaminase = blocks human APOBEC3A ssDNA deamination. AID 493011. actives 0.41% (n = 330,000). P31941. inhibition, % at 20 µM. recombinant A3A, FAM/TAMRA ssDNA deamination fluorescence;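 active = at least 40% inhibition at 20 µM here, with at most 30% in a related deaminase screen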
Target sequence (P31941 whole entry, looked up): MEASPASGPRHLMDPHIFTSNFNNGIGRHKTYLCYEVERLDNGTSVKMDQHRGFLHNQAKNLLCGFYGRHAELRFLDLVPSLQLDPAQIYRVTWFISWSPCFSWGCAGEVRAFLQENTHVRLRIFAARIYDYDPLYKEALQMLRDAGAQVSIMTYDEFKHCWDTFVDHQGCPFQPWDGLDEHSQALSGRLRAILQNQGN
Yeast superoxide = caloric restriction mimetics inhibiting age-related superoxide in yeast; S. cerevisiae aged cells, superoxide DHE fluorescence; active compounds read low; superoxide response (% of plate mean), % at 10 µM; actives 0.18% (n = 330,000); AID 2690;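 active = superoxide response under a set limit, about three screen SD below normal, cut at about 65% in these data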;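 also: yeast aged for seven days with compound at 30 °C before DHE staining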
PfGluPho inh = PfG6PD (Plasmodium falciparum) enzyme inhibition. actives 0.78% (n = 350,000). AID 504690. inhibition, % at 20 µM. PfGluPho enzyme, NADPH resazurin-diaphorase fluorescence;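 active = inhibition reaching at least a set limit at 20 µM in the primary screen, cut at about 59% in these data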
Superoxide pick = yeast aging superoxide inhibition, cherry pick confirmation. S. cerevisiae aging, superoxide DHE fluorescence; active compounds read low. shares compounds with Yeast superoxide. superoxide response (% of plate), % at 10 µM. actives 1% (n = 850);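 active = superoxide signal below 65% of the plate average of sample wells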;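 also: cells aged with compound for 7 days at 30 degrees C before staining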
DHE counter = DHE fluorescence interference, counter-screen artifact; shares compounds with Yeast superoxide; AID 435000; fluorescence response, % at 10 µM; S. cerevisiae BY4741, flow cytometry; active compounds read low; 850 tested, under 10 active;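 active = fluorescence response below 15%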;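 also: lower means stronger quenching of DHE signal or ROS scavenging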
Hits are given with their value; . = inactive; / = no result given.

SMILES | PfM18AAP inh | A3G deaminase | A3A deaminase | Yeast superoxide | PfGluPho inh | Superoxide pick | DHE counter
CNS(=O)(=O)c1cccc(C(=O)OCC(=O)Nc2ccc3ccccc3c2)c1 | / | . | . | . | . | / | /
O=C(CNCC(=O)Nc1ccc(F)c(F)c1F)Nc1ccc(F)c(F)c1F | . | . | . | 65 | . | . | .
Cc1ccc(NC(=O)Cn2c([N+](=O)[O-])cnc2C)cc1Cl | . | . | . | . | . | / | /
COc1cccc(NC(=O)Nc2ccc3c(c2)nc(C)n3C)c1 | . | . | . | 61 | . | . | .
O=C(CSc1nc2ccccc2n1CCc1ccccc1)N1CCOCC1 | . | . | . | . | . | / | /
COc1ccc(NC(=O)c2ccc(S(=O)(=O)N3CCOCC3)o2)cc1 | . | . | . | 64 | . | . | .
CCOC(=O)c1c(NC(=O)C2C3CCC(O3)C2C(=O)O)sc(C)c1-c1ccc(F)cc1 (stereo unspecified) | . | . | . | . | . | / | /
CCC(=O)N1CCc2cc(S(=O)(=O)NCCC(=O)N3CCN(c4cccc(C)c4)C(C)C3)ccc21 (stereo unspecified) | . | . | . | 63 | . | . | .
CCc1cccc(C)c1NC(=O)COC(=O)c1ccc2c(c1)S(=O)(=O)c1ccccc1C2=O | . | . | . | 59 | . | . | .
O=C(O)c1cccc(-n2cccc2C=C2C(=O)c3ccccc3C2=O)c1 | . | . | . | . | . | / | /
COc1cccc(CCNC(=O)CCc2nnc(-c3cc(C)oc3C)o2)c1 | . | . | . | . | . | / | /
COc1cc(CN2CCC(C(=O)NCC(C)(C)CN(C)C)CC2)ccc1OCc1ccccc1 | . | . | . | . | . | / | /
CCCn1c(C(O)c2ccc(OC)c(OC)c2)nc2ccccc21 (stereo unspecified) | . | . | . | . | . | / | /
Cc1ccc(C(=O)N2CCN(c3ccccc3Cl)CC2)cc1[N+](=O)[O-] | . | . | . | . | . | . | .
COc1ccc(N2C(=O)C(Cl)=C(Nc3ccccc3OC)C2=O)cc1 | . | . | . | . | . | / | /
